Records with an inconclusive call do not appear. Activity calls are given as the source filed them. Calls follow the shape of the dose curve; as a rule, active = well fitted cell-killing curve with a large enough effect; inconclusive = small, poorly fitted or top-dose-only effect, or another doubt; inactive = flat fitted curve, though single readings scatter.
Assay: Vero cells viability counterscreen for qRT-PCR qHTS assay of selected Zika virus inhibitors
Conditions: CellTiter-Glo ATP luminescence, 24 h; series mostly up to 41.8 µM
Source text: Assay Submitters (PI): Avindra Nath, Ph.D., National Institute of Neurological Disorders and Stroke (NINDS), Bethesda, MD Radhakrishnan Padmanabhan, Ph.D., Georgetown University (GU), Washington D.C. Zika Virus causes congenital defects, including microcephaly and is associated with Guillain-Barre syndrome, eningoencephalitis and myelitis in infected adult. […] Using a target-based approach, we hope to establish a screening paradigm to uncover novel, cell-active NS2B-NS3 protease (Zika Virus) specific inhibitors from NCATS' collection of small molecules using qHTS. […] Four assay panel was created to identify potential Zika Virus inhibitors. Namely, (1) GU unlinked NS2B-NS3 AMC tagged protease qHTS, (2) GU unlinked NS2B-NS3 Rhodamine tagged protease qHTS, (3) NINDS linked NS2B-NS3 AMC tagged protease qHTS, (4) NINDS linked NS2B-NS3 Rhodamine tagged protease qHTS. Inhibitors of the Zika virus primary screens are confirmed using qRT-PCR secondary assays, mCherry orthogonal assay, and Vero cells viability counterscreen. Cytotoxic compounds identified in the Vero cell viability counterscreen were excluded from the list of potential Zika virus inhibitors. Early Translation Branch (ETB) National Center for Advancing Translational Sciences (NCATS), Rockville, MD National Institute of Health (NIH), Bethesda, Maryland
Vero Cell Viability Assay: Vero cell cytotoxicity was determined using a luminescent readout with CellTiter Glo reagent (Promega, Madison, WI), which is based on measuring the ATP content within cells. Briefly, 4 uL of Vero cells at 2.5 x 10^5 cells/mL in DMEM containing 4% FBS were dispensed into 1536-well solid bottom tissue treated white plate using a Multidrop Combi dispenser (Thermo Scientific). Plates were incubated at 37 degrees C, 95% humidity, and 5% CO2 overnight to allow for cell attachment. Compounds were dissolved in DMSO at different concentrations and transferred via pintool (Wako Automation), for a final concentration of 57 uM - 0.029 uM. Plates were again incubated for 24 hours, followed by a 2 uL addition of CellTiter Glo. Finally, plates were incubated for 30 minutes at 37 degrees C and 5% CO2 before being read on a ViewLux (Perkin Elmer) for luminescence.

Structure (SMILES) | outcome
O=C(Nc1ccc(Br)cc1)c1cc(Br)cc(Br)c1O | inactive
Cc1cc(SCc2sc(-c3ccc(C(F)(F)F)c(F)c3)nc2C)ccc1OCC(=O)O | inactive
CN(C)[C@@H]1C(=O)C(C(N)=O)=C(O)[C@@]2(O)C(=O)C3=C(O)c4c(O)ccc(Cl)c4[C@@](C)(O)[C@H]3C[C@@H]12 | inactive
O=C1OC(c2ccc(O)c(S(=O)(=O)O)c2)(c2ccc(O)c(S(=O)(=O)O)c2)c2c(Br)c(Br)c(Br)c(Br)c21 | inactive
CN(C)[C@@H]1C(=O)C(C(N)=O)=C(O)[C@@]2(O)C(=O)C3=C(O)c4c(O)cccc4[C@@](C)(O)[C@H]3C[C@@H]12 | inactive
Oc1c(Cl)c(Cl)c(Cl)c(Cl)c1Cl | inactive
C[C@]12CC[C@@H]3c4ccc(OC(=O)N(CCCl)CCCl)cc4CC[C@H]3[C@@H]1CC[C@@H]2O | inactive
CC(=O)c1c(O)c(C)c(O)c(Cc2c(O)c3c(c(C(=O)/C=C/c4ccccc4)c2O)OC(C)(C)C=C3)c1O | inactive
CCCCCOc1cc2c(cc1-c1cc(/C=C/C(=O)O)ccc1O)C(C)(C)CCC2(C)C | inactive
